# Hit rate of the full screen: of about 96,000 compounds, about 19,000 (20%) were called active.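 Rule for the calls: active = blocking of liver enzyme CYP2C9 beyond about 50% at 5 µM (limit read from the data); inactive = the rest.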 Not all results are given here.
# Target: Cytochrome P450 2C9 (Homo sapiens) (UniProt P11712)
# Experiment: blockers of cytochrome P450 2C9 activity – biochemical, luminescence, ADME assay, primary screen (AID 777)
# Details: CYP2C9 Supersomes, luciferin-H conversion, at 5 µM, stronger effect = higher value
# Chain of Cytochrome P450 2C9 (Homo sapiens) (P11712 whole entry, looked up): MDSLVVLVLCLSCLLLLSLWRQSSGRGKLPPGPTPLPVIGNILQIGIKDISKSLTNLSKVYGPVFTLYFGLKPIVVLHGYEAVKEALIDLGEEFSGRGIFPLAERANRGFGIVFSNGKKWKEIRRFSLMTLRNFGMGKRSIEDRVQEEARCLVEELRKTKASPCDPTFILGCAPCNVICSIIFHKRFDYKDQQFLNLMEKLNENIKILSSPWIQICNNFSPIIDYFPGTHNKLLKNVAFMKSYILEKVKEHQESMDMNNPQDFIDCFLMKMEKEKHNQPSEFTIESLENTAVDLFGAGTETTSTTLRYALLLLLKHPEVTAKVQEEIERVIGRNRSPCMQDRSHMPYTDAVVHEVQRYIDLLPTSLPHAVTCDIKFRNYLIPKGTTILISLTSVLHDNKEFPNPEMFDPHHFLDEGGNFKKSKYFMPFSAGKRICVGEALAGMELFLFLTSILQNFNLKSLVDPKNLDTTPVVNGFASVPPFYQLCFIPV
row,SMILES,inhibition
1,CC(=O)c1c(N2CCOCC2)nc(=S)n(-c2cc(C)ccc2C)c1C,-8.6% (inactive)
2,CCOC(=O)C1=C(CSc2nnnn2C)N(C)C(=O)NC1c1ccccc1 (centres undefined),-20.4% (inactive)
3,CCOCCCNC(=O)Cc1cc(=O)[nH]c(=O)[nH]1,-6.2% (inactive)
4,CCc1ccccc1NC(=O)c1cccs1,-6.7% (inactive)
5,O=C(c1cc(-c2cccs2)on1)N1CCCCC1,-21.4% (inactive)
6,O=C1OC(NC(=O)c2ccccc2)C(N2CCOCC2)=C1Cl (centres undefined),-6.9% (inactive)
7,CCOC(=O)Cc1csc(NC(=O)C(C)(C)C)n1,30.2% (inactive)
8,COc1ccc(-c2cc(C(F)(F)F)nc(NCc3cccnc3)n2)cc1,55.3% (active)
9,CCN1C(=O)CS/C1=N\c1nccs1,17.8% (inactive)
10,CCOC(=O)c1c(C2CC2)csc1NC(=O)CSCc1c(C)noc1C,65% (active)
11,CCCC(C(=O)n1nc(C)cc1C)C(NS(=O)(=O)c1ccc(C)cc1)c1ccccc1 (centres undefined),-1.9% (inactive)
12,O=c1c2ccccc2nnn1CSc1nnnn1-c1ccccc1,-35.7% (inactive)
13,COc1ccc(C(=O)Nc2cc(C)ccc2NC(=O)COc2ccccc2)cc1,6.9% (inactive)
14,O=C(Nc1ccc(Br)c2cccnc12)c1ccc(Cn2cc([N+](=O)[O-])cn2)o1,-72.9% (inactive)
15,CCC(=O)Oc1cccc(C(=O)Nc2ccc(-c3nnc(-c4ccco4)o3)cc2)c1,53.3% (active)
16,Cc1noc(C)c1C(=O)N1CCOCC1,-7.1% (inactive)
17,CCOc1ncccc1C(=O)OCc1cn2cc(Cl)ccc2n1,45% (inactive)
18,COC(=O)c1cc(C(=O)CSc2nc(C)cc(C)n2)ccc1O,6% (inactive)
19,CCOC(=O)C1CCN(C(=O)Cn2cc(C#N)c3ccccc32)CC1,-6.6% (inactive)
20,COc1ccc(OC)c(C(=O)c2coc3ccc(OC)cc23)c1,68.5% (active)
21,CCOC(=O)N1CCN(Cc2nc(N)nc(Nc3ccc(C)cc3)n2)CC1,15.5% (inactive)
22,Fc1ccc(-c2ccc(-c3nn4c(-c5ccco5)nnc4s3)o2)cc1,7.3% (inactive)
23,COc1ccccc1-c1nnc(SCC(=O)Nc2cc(C)on2)o1,-64.2% (inactive)
24,O=C(NCc1ccc2c(c1)OCO2)c1ccc2c(c1)C(=O)N(CC1CCCO1)C2=O (centres undefined),2.3% (inactive)

row,SMILES,inhibition
1,COC(=O)CNS(=O)(=O)c1ccc(OC)cc1,-0.5% (inactive)
2,Cc1c(Br)c([N+](=O)[O-])nn1C(C)C(=O)Nc1nccs1 (centres undefined),73.2% (active)
3,COc1ccccc1-c1nc(C(F)(F)F)c(OC)o1,17% (inactive)
4,CCOC(=O)c1sc(NC(=O)CSc2nnc(-c3ccco3)o2)c(C(=O)OCC)c1C,78.6% (active)
5,O=C(NCC12CC3CC(C1)CC(CNC(=O)N1CCCC1)(C3)C2)N1CCCC1,-12.3% (inactive)
6,CSc1nc(-c2ccco2)nn1C(=O)CCc1ccccc1,-12.3% (inactive)
7,Fc1ccc(Br)cc1/C=N/n1cnnc1,6.6% (inactive)
8,C=CCSc1nc(Cc2ccc(Cl)cc2)nc2ccccc12,2.7% (inactive)
9,COC(=O)c1cc(C(=O)OC)cc(N2C(=O)CC(N3CCN(c4ccccc4)CC3)C2=O)c1 (centres undefined),49% (inactive)
10,CCn1cc(C(=O)N2CCN(C3CCCCC3)CC2)c2cc(OC)c(OC)cc2c1=O,19% (inactive)
11,Cc1ccc(S(=O)(=O)N2CCCC2C(=O)NCc2ccco2)cc1 (centres undefined),-48.4% (inactive)
12,Cc1noc(NS(=O)(=O)c2ccc(N/C=C/C(=O)c3ccccc3)cc2)c1C,93.9% (active)
13,Cn1c(=O)n(C)c2cc(CNc3ccc(N4CCOCC4)c(C(=O)O)c3)ccc21,-13.6% (inactive)
14,CC(=O)c1ccc2c(c1)c1ccccc1n2CC(C)C,20.5% (inactive)
15,COc1cc2[nH]c(=S)n(CCN3CCCCC3C)c(=O)c2cc1OC (centres undefined),23.6% (inactive)
16,CNS(=O)(=O)c1cnccc1N1CCN(c2cccc(C)c2)CC1,57.7% (active)
17,CCOC(=O)c1cc(C)sc1NC(=O)C1CCC1,42.3% (inactive)
18,Cc1cc(NC(=O)c2cccc(N3C(=O)CCC3=O)c2)no1,3.5% (inactive)
19,CCOC(=O)c1c(NC(=O)CCl)sc(C(=O)N(CC)CC)c1C,49.6% (inactive)
20,COc1ccc(N/N=C2/CCCCC2=O)cc1,-10.8% (inactive)
21,Cc1ccc(N(CC(=O)Nc2cccc(N(C)S(C)(=O)=O)c2)S(C)(=O)=O)cc1,5.5% (inactive)
22,CCc1ccc(CNC(=O)C2CCCN(c3nc4ccccc4o3)C2)cc1 (centres undefined),45% (inactive)
23,CN1CCN(c2ccc([N+](=O)[O-])c(Sc3nc4ccccc4[nH]3)c2)CC1,52.2% (active)
24,O=C(NCc1ccco1)c1sc2cccc(F)c2c1Cl,-26.6% (inactive)

row,SMILES,inhibition
1,Cc1cc(C=O)c(C)n1-c1ccc(NC2CCCCC2)c([N+](=O)[O-])c1,15.9% (inactive)
2,COc1ccc(CCN(C)CCN2C(=O)c3ccccc3C2=O)cc1OC,-9.6% (inactive)
3,COc1ccc(N(Cc2cc3cc(OC)ccc3[nH]c2=O)S(C)(=O)=O)cc1,26.9% (inactive)
4,N#CC(=C1SC=CS1)c1nc(-c2ccccc2)cs1,52.9% (active)
5,Cc1cc(C)cc(OCC(=O)NNC(=O)c2cc3ccccc3oc2=O)c1,-15.8% (inactive)
6,Cn1c(=O)cc(SCC(=O)N2CCCC2)c2cc(Cl)ccc21,0.1% (inactive)
7,CC1CCN(C(NC(=O)c2ccco2)C(=O)c2ccccc2)CC1 (centres undefined),71.6% (active)
8,CCOc1ccc(Nc2nc(Cc3nnc(SCC(=O)c4ccc(C)cc4)o3)cs2)cc1,83.7% (active)
9,Cc1c(NC(=O)C(C)OC(=O)c2cc3c4ccccc4n(C)c3s2)c(=O)n(-c2ccccc2)n1C (centres undefined),-4.5% (inactive)
10,CCOC(=O)N1CCN(C(=O)C2CCN(S(C)(=O)=O)CC2)CC1,-10.2% (inactive)
11,CCCCOC(=O)Cn1c(=N)n(CCN(CC)CC)c2ccccc21,-37.7% (inactive)
12,O=C(CCCN1C(=O)c2ccccc2C1=O)Oc1ccc(Cl)cc1,19.8% (inactive)
13,Cc1cccc(N2CCN(C(=O)CN(C)S(=O)(=O)c3ccc4c(c3)CCC(=O)N4)CC2)c1C,51% (active)
14,Cc1ccc(C(=O)N2CCCC2)c(F)c1F,6.3% (inactive)
15,CC(C)(CCl)C(=O)Nc1ccc(Sc2ccc(F)cc2)cc1,84.9% (active)
16,CCCCOc1ccc(C(C)(O)CCN2CCOCC2)cc1 (centres undefined),-4.9% (inactive)
17,O=C(N/N=C\c1cccc(Br)c1)c1ccccc1-n1cccc1,66.3% (active)
18,CC(=O)N(CN1C(=O)C2CC=CCC2C1=O)c1cccc(Cl)c1 (centres undefined),12.2% (inactive)
19,Cc1ccnc(N2CCC(C(=O)NC3CCCCCC3)CC2)n1,-45.1% (inactive)
20,CCOC1CCCCC1NS(=O)(=O)c1ccc(Cl)cc1 (centres undefined),5.6% (inactive)
21,COc1ccccc1C(=O)N1CCN=C1SCc1cccnc1,58.4% (active)
22,COc1ccc(C(C#N)Nc2ccc(C)cc2)cc1 (centres undefined),-0.6% (inactive)
23,CCCS(=O)(=O)N1CCCC(C(=O)NCc2ccco2)C1 (centres undefined),0.9% (inactive)
24,CCc1c(C)nc(N2CCN(Cc3ccccc3)CC2)[nH]c1=O,10.1% (inactive)

row,SMILES,inhibition
1,CCOC(=O)Cc1c(C)nc2c(C#N)c(C)nn2c1C,-3.2% (inactive)
2,O=C(Nc1ccc2c(c1)OCCO2)c1ccc(Cl)c(S(=O)(=O)N2CCCCC2)c1,97.2% (active)
3,CC(=O)C1C(c2ccc(Cl)cc2)NC(=O)NC1(O)C(F)(F)F (centres undefined),-9.5% (inactive)
4,CC(C)COC(=O)c1ccc(NC(=O)C2C3C=CC(C3)C2C(=O)O)cc1 (centres undefined),29.9% (inactive)
5,COC(=O)c1sc(=S)n(-c2ccc(Cl)cc2)c1C,40.2% (inactive)
6,O=C(NCc1ccccn1)Nc1ccc(F)cc1,2.9% (inactive)
7,c1ccc2c(CNn3cnnc3)cccc2c1,-2.3% (inactive)
8,CS(=O)(=O)N(CC(=O)N1CCN(Cc2ccc3c(c2)OCO3)CC1)c1ccc2c(c1)OCO2,7.2% (inactive)
9,CCC(=O)NNc1cc(=O)c2c(=O)n(C)c(=O)n(C)c2[nH]1,4% (inactive)
10,CCCCn1c(=S)[nH]c2cc(S(=O)(=O)N3CCCCC3)ccc21,64.3% (active)
11,O=C(CCCN1C(=O)CCC1=O)Nc1ccc(Cl)c(C(F)(F)F)c1,-25.8% (inactive)
12,COC(=O)c1oc2ccc(Br)cc2c1NC(C)=O,27.6% (inactive)
13,COc1ccc(CC(=O)Nc2nc3n(n2)C(c2ccccc2)CC(=O)N3)cc1OC (centres undefined),-5.5% (inactive)
14,CC1=CC(C)(C)Nc2ccc(OC(=O)C(Cc3ccccc3)N3C(=O)C4CCCCC4C3=O)cc21 (centres undefined),72.8% (active)
15,C=CCn1c(-c2ccc3[nH]c(C)c(C)c3c2)n[nH]c1=S,31.1% (inactive)
16,O=C(Nc1ccccc1N1CCCCC1)c1ccc2nccnc2c1,28.1% (inactive)
17,CSc1ccccc1NC(=O)c1cc(C2CC2)on1,-144% (inactive)
18,COc1cccc(Nc2ncccc2C(=O)O)c1,-5.5% (inactive)
19,COCCOCCn1cnc2ccccc21,0% (inactive)
20,Cc1cccc(N2C(=O)C3C(c4ccccc4)OC4(C(=O)c5ccccc5C4=O)C3C2=O)c1 (centres undefined),-8.4% (inactive)
21,Nc1ccc(Nc2ccccc2)cc1,12.1% (inactive)
22,COc1cccc(N(CC(=O)N2CCc3ccccc3C2)S(C)(=O)=O)c1,14.5% (inactive)
